Measured values published in PubChem BioAssay (EPA / NIEHS).
Results filed as inconclusive are left out. Activity calls are given as the source filed them. The calls were made as follows, unless noted: active = hit-call score of the fitted dose curve at least 0.9, where 1 is the maximum; inconclusive = response in the unintended direction; inactive = score below 0.9.

Columns and labels:
[1] = target: Cellular tumor antigen p53 (Homo sapiens) (UniProt P04637); test: TOX21_p53_BLA_p2_ratio: Tox21 HCT-116 p53 Agonism Beta-lactamase Assay, Ratio, Phase 2 (AID 2283592)
Procedure, shortened: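 Cleaved-to-uncleaved substrate ratio (460 vs 530 nm) measured in HCT116 cells with an inducible beta-lactamase reporter linked to p53 activity. Compounds incubated 16 h at 37C before 2 h room-temperature CCF4-AM loading.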

[2] = target: Cellular tumor antigen p53 (Homo sapiens) (UniProt P04637); test: TOX21_p53_BLA_p3_ratio: Tox21 HCT-116 p53 Agonism Beta-lactamase Assay, Ratio, Phase 3 (AID 2283596)
Procedure, shortened: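 Cells were seeded at 4000/well, rested 5 h at 37C, then dosed with DMSO compound solutions (217-fold dilution) for 16 h. CCF4-AM substrate was loaded for 2 h at room temperature, and the 460/530 nm emission ratio was fitted for gain of signal versus DMSO.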

[3] = target: Cellular tumor antigen p53 (Homo sapiens) (UniProt P04637); test: TOX21_p53_BLA_p4_ratio: Tox21 HCT-116 p53 Agonism Beta-lactamase Assay, Ratio, Phase 4 (AID 2283601)
Procedure, shortened: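 HCT-116 p53 beta-lactamase reporter cells (4000/well) preincubated 5 h, then compound (217-fold dilution of DMSO stock) for 16 h at 37C. CCF4-AM substrate added 2 h at room temperature; 460/530 nm emission ratio fitted upward versus DMSO.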

[4] = TOX21_p53_BLA_p5_viability: Viability Assessment in the Tox21 HCT-116 p53 Agonism Beta-lactamase Assay, Phase 5 (AID 2283600)
Procedure, shortened: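 Viability is taken from cellular ATP content, measured by luciferase luminescence in the same wells after the beta-lactamase ratio read. Cells are seeded at 4000 per well and exposed to DMSO-dissolved compounds, diluted 217-fold, for 16 h.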

[5] = target: Cellular tumor antigen p53 (Homo sapiens) (UniProt P04637); test: TOX21_p53_BLA_p5_ratio: Tox21 HCT-116 p53 Agonism Beta-lactamase Assay, Ratio, Phase 5 (AID 2283599)
Procedure, shortened: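 HCT-116 p53-bla cells (4000/well) plated 5 h, dosed with compound (217-fold DMSO dilution) for 16 h at 37 C; CCF4-AM substrate 2 h at room temperature. Activity is the 460/530 nm emission ratio (405 nm excitation), fitted in gain-of-signal direction versus DMSO.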

THRA (gene 7067) = THRA (gene 7067) (UniProt P10827); test: TOX21_TRA_COA_Agonist_Followup_ratio: Tox21 Thyroid Hormone Receptor alpha Agonism through Coactivator Recruitment Follow-Up Assay, Ratio (AID 2283948; active = hit-call score of the fitted dose curve at least 0.9, where 1 is the maximum; inactive = score below 0.9)
Procedure, shortened: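 First, compound was incubated with 2.5 nM GST-TRα LBD in 0.10% BSA. Next, 200 nM fluorescein-SRC-2 and 2 nM Tb-anti-GST antibody were added. Finally, the 520:495 nm ratio was normalized to DMSO and T3 controls.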

THRB (gene 7068) [6] = target: THRB (gene 7068) (UniProt P10828); test: TOX21_TRB_BLA_Agonist_Followup_ratio: Tox21 Thyroid Hormone Receptor beta Agonism Beta-lactamase (BLA) Follow-Up Assay, Ratio (AID 2283954)
Procedure, shortened: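 Agonist mode: compounds (11-point, triplicate) incubated 18 h with HEK293T cells carrying GAL4-DBD/human TRβ-LBD and UAS-β-lactamase. Blue/green (460/530 nm) FRET ratio read after 2 h CCF4-AM loading; CellTiter-Glo viability run in the same plates.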

THRB (gene 7068) [7] = target: THRB (gene 7068) (UniProt P10828); test: TOX21_TRB_COA_Agonist_Followup_ratio: Tox21 Thyroid Hormone Receptor beta Agonism through Coactivator Recruitment Follow-Up Assay, Ratio (AID 2283963; active = hit-call score of the fitted dose curve at least 0.9, where 1 is the maximum; inactive = score below 0.9)
Procedure, shortened: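 Cell-free TR-FRET coactivator recruitment: GST-tagged TRβ LBD (5.0 nM) with 0.10% BSA incubated with compound, then fluorescein-SRC-2 peptide (200 nM) and Tb-anti-GST antibody (2 nM) added. 520:495 nm ratio normalized to DMSO (0%) and T3 (100%).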

[8] = target: Retinoic acid receptor RXR-alpha (Homo sapiens) (UniProt P19793); test: TOX21_TR_RXR_BLA_Agonist_Followup_ratio: Tox21 Thyroid Hormone Receptor beta Retinoid X Receptor alpha (RXRa) Agonism Beta-lactamase (BLA) Follow-Up Assay, Ratio (AID 2283968)
Procedure, shortened: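 Agonist mode: compounds given to RXRa-bla HEK293T cells at 11 concentrations, triplicate, 16 h at 37C/5% CO2. Readout is the 460:530 nm blue/green ratio after 2 h substrate loading at room temperature; DMSO baseline, 9-cis retinoic acid control.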

[9] = TOX21_p53_BLA_p4_viability: Viability Assessment in the Tox21 HCT-116 p53 Agonism Beta-lactamase Assay, Phase 4 (AID 2283597);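 also: hits lower the luminescence signal meaning cytotoxicity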
Procedure, shortened: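 Viability is taken as cellular ATP: after 16 h compound exposure of HCT116 cells and a 2 h room-temperature CCF4-AM substrate step, CellTiter-Glo reagent is added and luminescence is measured 30 min later.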

[10] = TOX21_TRB_BLA_Antagonist_Followup_viability: Viability Assessment in the Tox21 Thyroid Hormone Receptor beta Antagonism Beta-lactamase (BLA) Follow-Up Assay (AID 2283961)
Procedure, shortened: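 Cytotoxicity is measured in parallel with the antagonist-mode TRβ beta-lactamase screen, using ATP-coupled luciferase luminescence. Engineered HEK293T cells are treated for 18 h with 11-point compound series in triplicate.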

[11] = TOX21_TR_RXR_BLA_Antagonist_Followup_viability: Viability Assessment in the Tox21 Thyroid Hormone Receptor beta Retinoid X Receptor alpha (RXRa) Antagonism Beta-lactamase (BLA) Follow-Up Assay (AID 2283979)
Procedure, shortened: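 RXRa-bla HEK293T cells (2,500/well, phenol red-free DMEM, 2% charcoal-stripped FBS) were attached 5 h, then exposed to compounds at 11 concentrations in triplicate for 16 h at 37C. Viability measured by CellTiter-Glo ATP luminescence, bidirectional fitting versus DMSO.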

Measured: AC50

Chain of Cellular tumor antigen p53 (Homo sapiens) (P04637 whole entry, looked up): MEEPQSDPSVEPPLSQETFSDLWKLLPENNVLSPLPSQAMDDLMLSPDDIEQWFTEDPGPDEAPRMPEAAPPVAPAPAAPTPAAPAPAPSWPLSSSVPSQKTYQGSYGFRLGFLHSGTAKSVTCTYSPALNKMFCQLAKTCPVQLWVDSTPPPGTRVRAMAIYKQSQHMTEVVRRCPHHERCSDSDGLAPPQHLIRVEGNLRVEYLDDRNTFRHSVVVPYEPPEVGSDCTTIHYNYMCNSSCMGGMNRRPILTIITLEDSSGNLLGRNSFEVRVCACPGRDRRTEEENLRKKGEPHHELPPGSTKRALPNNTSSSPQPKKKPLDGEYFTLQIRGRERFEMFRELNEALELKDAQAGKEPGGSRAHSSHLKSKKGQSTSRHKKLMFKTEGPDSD
Chain of THRB (gene 7068) (P10828 whole entry, looked up, the tested form may be a part): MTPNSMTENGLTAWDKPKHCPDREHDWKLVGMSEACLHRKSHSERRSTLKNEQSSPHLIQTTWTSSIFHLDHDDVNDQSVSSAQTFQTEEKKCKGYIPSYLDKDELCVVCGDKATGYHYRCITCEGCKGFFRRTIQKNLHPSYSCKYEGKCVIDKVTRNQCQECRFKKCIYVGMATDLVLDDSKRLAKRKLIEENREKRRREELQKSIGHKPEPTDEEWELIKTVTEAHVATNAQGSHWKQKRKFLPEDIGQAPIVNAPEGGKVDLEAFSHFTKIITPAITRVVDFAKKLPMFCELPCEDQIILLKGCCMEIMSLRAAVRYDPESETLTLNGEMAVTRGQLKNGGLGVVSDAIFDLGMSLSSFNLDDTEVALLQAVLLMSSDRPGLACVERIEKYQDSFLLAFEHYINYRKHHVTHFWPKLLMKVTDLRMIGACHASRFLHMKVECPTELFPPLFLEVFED
Chain of THRA (gene 7067) (P10827 whole entry, looked up, the tested form may be a part): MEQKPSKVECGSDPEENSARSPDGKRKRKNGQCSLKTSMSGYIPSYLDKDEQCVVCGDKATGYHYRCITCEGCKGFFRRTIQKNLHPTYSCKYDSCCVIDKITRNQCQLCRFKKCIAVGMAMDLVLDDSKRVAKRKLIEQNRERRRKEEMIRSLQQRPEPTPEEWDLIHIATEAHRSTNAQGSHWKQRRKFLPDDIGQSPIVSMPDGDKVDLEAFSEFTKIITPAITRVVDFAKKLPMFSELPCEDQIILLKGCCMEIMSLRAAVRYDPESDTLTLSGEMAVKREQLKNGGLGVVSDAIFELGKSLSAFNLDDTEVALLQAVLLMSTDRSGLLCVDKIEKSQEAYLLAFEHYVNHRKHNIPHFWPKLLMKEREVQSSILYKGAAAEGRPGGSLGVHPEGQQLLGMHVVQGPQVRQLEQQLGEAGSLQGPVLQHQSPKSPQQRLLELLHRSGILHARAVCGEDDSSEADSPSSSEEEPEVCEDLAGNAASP
Chain of Retinoic acid receptor RXR-alpha (Homo sapiens) (P19793 whole entry, looked up): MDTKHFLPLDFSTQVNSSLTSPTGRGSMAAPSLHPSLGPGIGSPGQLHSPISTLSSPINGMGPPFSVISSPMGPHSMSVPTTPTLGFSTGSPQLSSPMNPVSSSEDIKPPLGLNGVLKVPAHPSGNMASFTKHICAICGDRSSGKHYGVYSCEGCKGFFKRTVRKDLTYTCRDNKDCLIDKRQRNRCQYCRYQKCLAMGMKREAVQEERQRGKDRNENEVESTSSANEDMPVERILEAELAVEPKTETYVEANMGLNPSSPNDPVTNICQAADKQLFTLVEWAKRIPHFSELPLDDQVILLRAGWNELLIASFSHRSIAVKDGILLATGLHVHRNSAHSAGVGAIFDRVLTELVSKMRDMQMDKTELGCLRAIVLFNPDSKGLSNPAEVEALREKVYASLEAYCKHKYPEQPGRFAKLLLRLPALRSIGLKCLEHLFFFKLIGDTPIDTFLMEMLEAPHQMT

C=CCc1ccccc1OCC(O)CNC(C)C (centres undefined)
inactive: [1] | [2] | [3]

OCC(O)COc1ccc(Cl)cc1 (centres undefined)
inactive: [1] | [2] | [4] | [3]

CC1=NN(c2ccc(C(=O)O)cc2)C(=O)C1
inactive: [1] | [2] | [3]

O=C(O)CCNC(=O)c1ccccc1
active: THRA (gene 7067) 15.2 µM | THRB (gene 7068) [6] 12.6 µM | THRB (gene 7068) [7] 16.1 µM
inactive: [1] | [2] | [5] | [3] | [8]

Cc1cc(OI)c(C(C)C)cc1-c1cc(C(C)C)c(OI)cc1C
inactive: [1] | [2] | [3]

CC(=O)CCC=C(C)CC/C=C(\C)CC/C=C(\C)CCC=C(C)C
inactive: [1] | [2] | [3]

CCCn1cc[n+](C)c1C
inactive: [1] | [9] | [5]

CN1CC(=O)N=C1N
inactive: [1] | [9] | [5]

O=C[C@H](O)[C@@H](O)[C@H](O[C@H]1O[C@H](CO)[C@@H](O[C@H]2O[C@H](CO)[C@@H](O)[C@H](O)[C@H]2O)[C@H](O)[C@H]1O)[C@H](O)CO
inactive: [1] | [9] | [5]

CCOC(=O)C1=C[C@]2(CC)CCCN3CCc4c(n1c1ccccc41)[C@@H]32
inactive: [1] | [2] | [5] | [3] | [10] | [11]
